# Screening data (PubChem)
# Only a selection was taken, and hits are over-represented in it overall.
# IDE exosite inh = displaces the probe from the exo-site of human IDE; purified IDE, FL-6b probe fluorescence polarization; active compounds read low; hit rate 6.3% among 17,000; P14735; z-score at 20 µM; AID 1259349;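 active = z-score of -3 or lower, meaning strong loss of probe binding signal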;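 note: His-tagged human IDE residues 42-1019 made in E. coli with 30 nM FL-6b probe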
# A number is an active result; . = inactive; ! = a repeat was not active.
SMILES,IDE exosite inh
O=S(=O)(c1ccccc1)N1CCCCN2[C@H](CO)[C@H](c3ccc(-c4ccccc4)cc3)[C@H]2C1,.
C/C=C/c1ccc([C@H]2[C@H](CO)N3C(=O)CN(C(=O)Nc4ccc(OC)cc4)C[C@@H]23)cc1,.
CCS(=O)(=O)N1CC(=O)N2[C@H](CO)[C@@H](c3ccc(C#Cc4cccc(F)c4)cc3)[C@H]2C1,.
N#C[C@H]1[C@H](c2ccccc2)[C@H](CO)N1S(=O)(=O)Cc1ccccc1,.
CNC[C@H]1Oc2ccc(NS(=O)(=O)c3ccc(OC)cc3)cc2C(=O)N([C@H](C)CO)C[C@H]1C,.
COc1cccc(-c2ccc([C@@H]3[C@H]4CN(C(=O)NC(C)C)CC(=O)N4[C@H]3CO)cc2)c1,-12
OC[C@H]1[C@H](c2ccc(/C=C/c3ccccc3)cc2)[C@@H]2CN(Cc3cccnc3)CCCCN12,.
COc1cccc(-c2ccc([C@H]3[C@@H](CO)N4C(=O)CN(C(=O)c5cccnc5)C[C@@H]34)cc2)c1,.
N#Cc1cccc(-c2ccc(C3[C@@H]4CN(S(=O)(=O)c5cccc(Cl)c5)C[C@H]3N4)cc2)c1 (stereo partly drawn),.
O=C(C[C@@H]1C[C@H]2c3cc(NC(=O)C4CCC4)ccc3O[C@H]2[C@H](CO)O1)NC1CCCC1,.
Cc1ccccc1-c1ccc2c(c1)O[C@H](CN(C)C(=O)Nc1ccc(C(F)(F)F)cc1)[C@@H](C)CN([C@H](C)CO)S2(=O)=O,.
COc1ccccc1-c1ccc([C@H]2[C@@H](CO)N3CCCCN(C(=O)NC4CCCC4)C[C@@H]23)cc1,-9.33
COc1cccc(-c2ccc(C3[C@@H]4CN(S(=O)(=O)c5cn(C)cn5)C[C@H]3N4)cc2)c1 (stereo partly drawn),.
CO[C@@H]1CN(C)C(=O)c2cc(NC(=O)Nc3ccc4c(c3)OCO4)ccc2OC[C@@H](C)N(C(C)=O)C[C@H]1C,.
COCC(=O)N1CC(=O)N2[C@@H](CO)[C@H](c3ccc(-c4ccncc4)cc3)[C@@H]2C1,.
COc1ccccc1C#Cc1ccc([C@H]2[C@@H](C#N)N(C(=O)C3CCCCC3)[C@H]2CO)cc1,.
COc1cccc(-c2ccc([C@@H]3[C@@H](CO)N4C(=O)CN(C(=O)C5CCC5)C[C@@H]34)cc2)c1,-11.8
COc1cccc(-c2ccc([C@@H]3[C@@H](CO)N4C(=O)CN(C(=O)NC(C)C)C[C@H]34)cc2)c1,-3.5
COc1ccccc1NC(=O)N1C[C@H](O)COC[C@@H]2O[C@@H](CC(=O)NCCc3ccncc3)CC[C@H]21,.
CCCC#Cc1ccc([C@@H]2[C@@H](CO)N3CCCCN(C(=O)NC4CCCC4)C[C@H]23)cc1,-4.9
COc1ccc2c3c(n(C)c2c1)[C@@H](CO)N(Cc1ccc(Cl)cc1)CC31CN(C(=O)NC(C)C)C1,.
O=C(Nc1cccc(F)c1)N1CCCCN2[C@@H](CO)[C@H](c3ccc(C#Cc4ccccc4)cc3)[C@@H]2C1,-3.5
CC(C)NC(=O)N1CC(=O)N2[C@H](CO)[C@@H](c3ccc(/C=C/c4ccccc4)cc3)[C@@H]2C1,-3.3
COc1ccccc1-c1ccccc1[C@@H]1[C@@H](C#N)N(C(=O)CN(C)C)[C@@H]1CO,.
CCCC#Cc1cnc2c(c1)C(=O)N([C@@H](C)CO)C[C@@H](C)[C@@H](CN(C)C(=O)Nc1cc(F)ccc1F)O2,.
SMILES,IDE exosite inh
CN(C)CC#Cc1ccc([C@H]2[C@@H](CO)N3CCCCN(C(=O)Nc4cc(F)ccc4F)C[C@@H]23)cc1,.
CCS(=O)(=O)NCC[C@@H]1CC[C@@H](NS(=O)(=O)c2ccccc2C)[C@H](CO)O1,.
C[C@@H]1CN([C@@H](C)CO)C(=O)c2ccccc2-c2ccccc2CO[C@@H]1CN(C)S(=O)(=O)Cc1ccccc1,.
COc1ccccc1C#Cc1ccc([C@H]2[C@@H](C#N)N(C(=O)C3CCC3)[C@H]2CO)cc1,-4.9
Cc1ccccc1-c1ccc(C2[C@H]3CNC[C@@H]2N3C(=O)Nc2ccc(F)cc2)cc1 (stereo partly drawn),.
CCCC#Cc1ccc([C@H]2[C@H]3CN(C(=O)NCCC)CC(=O)N3[C@H]2CO)cc1,.
COc1cccc(C#Cc2ccc([C@H]3[C@@H](CO)N(C(=O)C4CCC4)[C@H]3C#N)cc2)c1,.
N#C[C@H]1[C@@H](c2ccc(C#Cc3ccccc3F)cc2)[C@H](CO)N1C(=O)C1CCC1,.
CS(=O)(=O)N1[C@@H](C#N)[C@@H](c2ccccc2)[C@@H]1CO,.
CC(=O)N1CCCCN2[C@H](C1)[C@@H](c1ccc(C#Cc3ccccc3F)cc1)[C@@H]2CO,-4.45
CCCC#Cc1ccc([C@H]2[C@@H](C#N)N(S(=O)(=O)c3cccc(F)c3)[C@H]2CO)cc1,.
O=C(C1CCC1)N1CC(=O)N2[C@H](C1)[C@@H](c1ccc(-c3cccnc3)cc1)[C@@H]2CO,.
COc1ccc(-c2ccc([C@@H]3[C@H](CO)N4C(=O)CNC[C@@H]34)cc2)cc1,.
C[C@H](CO)N1C[C@H](C)[C@@H](CN(C)S(=O)(=O)c2ccc([N+](=O)[O-])cc2)OCc2ccccc2-c2ccccc2C1=O,.
O=C(c1cnccn1)N1CC(=O)N2[C@H](CO)[C@@H](c3ccc(-c4ccccc4)cc3)[C@@H]2C1,.
O=C(c1cccc(F)c1)N1CC(=O)N2[C@@H](CO)[C@H](c3ccc(-c4cccnc4)cc3)[C@@H]2C1,.
CO[C@H]1CN(C)C(=O)c2cc(NC(=O)c3ccc(Oc4ccccc4)cc3)ccc2OC[C@@H](C)NC[C@H]1C,-7.9
CCS(=O)(=O)N1CC(=O)N2[C@H](CO)[C@H](c3ccc(-c4ccccc4)cc3)[C@@H]2C1,.
CCS(=O)(=O)N1CCCCN2[C@H](C1)[C@@H](c1ccc(-c3ccc(C#N)cc3)cc1)[C@@H]2CO,.
CC(C)NC(=O)N1CCCCN2[C@H](CO)[C@@H](c3ccc(C#Cc4ccccc4F)cc3)[C@@H]2C1,.
CC(C)NC(=O)N1CCCCN2[C@H](CO)[C@H](c3ccc(C#C[C@@H](C)O)cc3)[C@@H]2C1,.
CC[C@@H]1CC=CC[C@@H](C)Oc2ccccc2C(=O)N(C)[C@@H](C)C(=O)N1 (mixture of isomers),.
COc1cccc(C(=O)Nc2ccc3c(c2)C(=O)N(C)[C@H]2CC[C@@H](CC(=O)NCc4ccc(F)cc4)O[C@H]2CO3)c1,.
OC[C@@H]1[C@@H](c2ccc(/C=C/c3ccccc3)cc2)[C@@H]2CN(Cc3cncnc3)CCCCN12,-7.9
O=C(CC1CC1)N1CC(=O)N2[C@@H](CO)[C@H](c3ccc(-c4ccccc4)cc3)[C@@H]2C1,.
SMILES,IDE exosite inh
O=C(NC1CCCC1)N1CCCCN2[C@H](CO)[C@H](c3ccc(/C=C/c4ccccc4)cc3)[C@@H]2C1,-9.7
COc1cccc(-c2ccc([C@H]3[C@@H](CO)N4C(=O)CN(C(=O)NC(C)C)C[C@@H]34)cc2)c1,-5.4
CN1C(=O)c2cc(NS(C)(=O)=O)ccc2OC[C@@H]2O[C@H](CC(=O)N3CCOCC3)CC[C@@H]21,.
CN1C(=O)c2cc(NC(=O)c3ccc(C(F)(F)F)cc3)ccc2OC[C@H]2O[C@H](CC(=O)NCc3ccc4c(c3)OCO4)CC[C@@H]21,.
COC(=O)c1ccc(CN2CC(=O)N3[C@@H](CO)[C@@H](c4ccc(-c5cccnc5)cc4)[C@@H]3C2)cc1,.
CN(C)CC(=O)N1[C@H](CO)[C@@H](c2ccc(-c3ccc(C(=O)N(C)C)cc3)cc2)[C@@H]1C#N,.
CO[C@H]1CN(C)C(=O)c2ccc(NS(=O)(=O)CC(F)(F)F)cc2OC[C@@H](C)N(C(=O)NC(C)C)C[C@H]1C,.
